Measurements: PubChem BioAssay

How the values were obtained:
[1] = tested on: Botulinum neurotoxin type F light chain protease (Clostridium botulinum); assay: Clostridium botulinum type F light chain protease inhibitors, microsphere substrate cleavage, validation (AID 588459); details: multiplex microsphere protease substrate cleavage assay, flow cytometry; at 10 µM; stronger effect = higher value
[2] = target: Botulinum neurotoxin type A (Clostridium botulinum) (UniProt P0DPI0); assay: BoNT/A light chain protease inhibitors, biochemical, multiplex microsphere flow cytometry, validation set (AID 588460); details: at 10 µM, stronger effect = higher value
Chain of Botulinum neurotoxin type A (Clostridium botulinum) (P0DPI0 whole entry, looked up): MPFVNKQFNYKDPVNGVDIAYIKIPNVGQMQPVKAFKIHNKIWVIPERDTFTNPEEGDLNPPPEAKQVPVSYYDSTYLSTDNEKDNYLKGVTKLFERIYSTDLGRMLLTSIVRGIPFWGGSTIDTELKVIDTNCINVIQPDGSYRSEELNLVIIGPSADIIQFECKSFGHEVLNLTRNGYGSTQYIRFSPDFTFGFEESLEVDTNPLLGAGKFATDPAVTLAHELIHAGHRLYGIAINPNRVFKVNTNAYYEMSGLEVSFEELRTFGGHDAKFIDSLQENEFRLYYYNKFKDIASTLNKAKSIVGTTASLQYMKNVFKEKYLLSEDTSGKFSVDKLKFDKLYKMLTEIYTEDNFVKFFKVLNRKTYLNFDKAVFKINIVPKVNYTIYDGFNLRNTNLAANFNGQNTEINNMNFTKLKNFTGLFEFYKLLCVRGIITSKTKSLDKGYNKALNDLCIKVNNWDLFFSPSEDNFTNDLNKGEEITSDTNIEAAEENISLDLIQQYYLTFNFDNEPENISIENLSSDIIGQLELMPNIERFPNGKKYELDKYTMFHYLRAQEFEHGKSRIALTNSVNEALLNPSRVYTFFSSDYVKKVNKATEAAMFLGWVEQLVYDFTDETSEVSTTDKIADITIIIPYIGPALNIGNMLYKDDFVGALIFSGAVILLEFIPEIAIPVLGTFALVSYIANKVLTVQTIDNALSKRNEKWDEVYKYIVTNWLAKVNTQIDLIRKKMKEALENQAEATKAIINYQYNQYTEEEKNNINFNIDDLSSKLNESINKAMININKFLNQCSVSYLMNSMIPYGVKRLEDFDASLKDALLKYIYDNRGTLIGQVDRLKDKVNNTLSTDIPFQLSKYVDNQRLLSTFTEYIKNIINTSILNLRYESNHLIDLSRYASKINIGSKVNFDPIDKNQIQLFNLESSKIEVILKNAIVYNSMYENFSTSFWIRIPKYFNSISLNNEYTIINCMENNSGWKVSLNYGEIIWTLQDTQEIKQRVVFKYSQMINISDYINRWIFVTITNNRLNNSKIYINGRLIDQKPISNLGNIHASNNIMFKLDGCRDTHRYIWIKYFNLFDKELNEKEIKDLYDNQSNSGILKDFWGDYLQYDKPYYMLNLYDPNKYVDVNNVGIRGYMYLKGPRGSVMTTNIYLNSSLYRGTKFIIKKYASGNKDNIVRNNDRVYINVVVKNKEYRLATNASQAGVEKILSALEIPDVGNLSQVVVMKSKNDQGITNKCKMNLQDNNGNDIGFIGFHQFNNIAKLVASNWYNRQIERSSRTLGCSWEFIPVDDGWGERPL

[3] = target: Lethal factor (Bacillus anthracis) (UniProt P15917); assay: Bacillus anthracis lethal factor inhibition, microsphere flow cytometry protease assay, validation at 10 µM (AID 588461); details: multiplex microsphere protease cleavage assay, stronger effect = higher value
Chain of Lethal factor (Bacillus anthracis) (P15917 whole entry, looked up): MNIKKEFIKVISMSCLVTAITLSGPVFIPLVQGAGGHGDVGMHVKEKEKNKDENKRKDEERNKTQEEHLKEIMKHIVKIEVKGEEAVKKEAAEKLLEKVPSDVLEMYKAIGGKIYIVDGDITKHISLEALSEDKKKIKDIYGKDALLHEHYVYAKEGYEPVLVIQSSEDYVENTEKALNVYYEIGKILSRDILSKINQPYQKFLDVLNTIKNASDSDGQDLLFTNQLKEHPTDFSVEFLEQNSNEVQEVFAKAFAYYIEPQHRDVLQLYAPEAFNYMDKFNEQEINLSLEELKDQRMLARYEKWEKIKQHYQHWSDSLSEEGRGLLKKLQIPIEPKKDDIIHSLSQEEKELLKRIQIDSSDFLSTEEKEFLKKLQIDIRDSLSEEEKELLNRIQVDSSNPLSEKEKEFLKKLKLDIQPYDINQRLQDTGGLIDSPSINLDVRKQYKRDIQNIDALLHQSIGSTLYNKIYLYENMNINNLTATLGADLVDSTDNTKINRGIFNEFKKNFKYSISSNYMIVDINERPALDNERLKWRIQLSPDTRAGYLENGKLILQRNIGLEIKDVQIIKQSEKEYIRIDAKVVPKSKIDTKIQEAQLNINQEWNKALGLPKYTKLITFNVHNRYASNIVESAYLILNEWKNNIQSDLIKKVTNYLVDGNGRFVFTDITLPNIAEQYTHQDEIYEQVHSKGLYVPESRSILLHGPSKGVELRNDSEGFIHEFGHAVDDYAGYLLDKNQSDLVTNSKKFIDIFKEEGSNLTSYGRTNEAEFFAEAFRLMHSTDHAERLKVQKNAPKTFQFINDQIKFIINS

Measured: inhibition

COc1ccc(-c2[nH]ncc2CN(C)C(C)c2ccon2)c(OC)c1 (configuration not stated)
inactive: [1] 1.9% | [2] 1.4% | [3] 0%

COCCc1ccc(OCC(O)CNC(C)C)cc1 (configuration not stated)
inactive: [1] -1.4% | [2] -1.4% | [3] -2.9%

O=P(c1ccccc1)(c1ccccc1)c1nc(-c2ccc(Cl)cc2)oc1N1CCOCC1
inactive: [1] -1% | [2] -1.2% | [3] 0.6%

Cn1c2[n+](c3ccc(Cl)cc3c1=O)Cc1ccccc1-2
inactive: [1] 0.8% | [2] -1% | [3] -7.8%

COCCCN1C(=O)/C(=C\c2cccs2)C(C(=O)OC)=C1C
inactive: [1] -1.3% | [2] -0.8% | [3] 3.3%

OC[C@@H](O)[C@@H](O[C@H]1O[C@H](CO)[C@@H](O)[C@H](O)[C@H]1O)[C@H](O)[C@@H](O)CO
inactive: [1] 3.7% | [2] 0.6% | [3] 3.8%

O=S(=O)(NCCCCCNS(=O)(=O)c1ccccc1)c1ccccc1
inactive: [1] 0.4% | [2] -0.1% | [3] -0.7%

OCC1CCN(Cc2cn(Cc3ccccc3)nc2-c2cc3ccccc3o2)CC1
inactive: [1] -0.4% | [2] -0.7% | [3] -0.9%

Oc1[nH]c2ccccc2c1N=Nc1ccccc1
inactive: [1] -2.7% | [2] -0.4% | [3] 1.4%

O=C(N1CCCC1)C12CC3CC(C1)CC(C(=O)N1CCCC1)(C3)C2
inactive: [1] -1.6% | [2] -2.5% | [3] -8%

C=CCc1cc(Cl)ccc1OCCOCCN(C)C
inactive: [1] -0.1% | [2] -1.3% | [3] -1.2%

Cc1ccc(C2=NOC(=O)/C2=C\C=C\c2ccccc2)cc1
inactive: [1] 2.1% | [2] 1% | [3] 0.5%

COc1ccccc1C(O)c1nccn1C (configuration not stated)
inactive: [1] 1.9% | [2] -0.7% | [3] 0.4%

COc1cccc(N2CC(O)=C(c3nc4ccccc4c(=O)[nH]3)C2=N)c1
inactive: [1] -2.2% | [2] -1.1% | [3] -6.2%

CCOc1cc2c(cc1OCC)C(c1ccccc1)N(c1ccc(C(=O)O)cc1)C(=O)C2 (configuration not stated)
inactive: [1] -1.8% | [2] -0.7% | [3] -5.2%

O=C(CCSc1ccccc1)N1CCCC1
inactive: [1] 1.2% | [2] -0.9% | [3] -2.3%

C[C@@H]1C[C@H](Nc2ccccc2)c2ccccc2N1C(=O)c1cccnc1
inactive: [1] 1% | [2] 1% | [3] -2.9%

C(=C/c1nccc2c1[nH]c1ccccc12)/c1ccc2c(c1)OCO2
inactive: [1] 3.2% | [2] 6.7% | [3] -1.4%

COC(=O)c1cc(OC)c(OC)cc1NC(=O)CN1C(=O)c2ccccc2C1=O
inactive: [1] -3.5% | [2] -1% | [3] -5.5%

COC(=O)c1ccc2c(c1)C(=O)/C(=C/c1ccc(O)cc1)O2
inactive: [1] -0.8% | [2] 0.7% | [3] -8.5%

CCOC(=O)c1ccccc1NC(=O)c1ccc(F)cc1
inactive: [1] -1.8% | [2] -1% | [3] -0.1%

C/C(NC(=O)c1cccs1)=C1\C(=O)C[C@@H]2[C@H]1C2(C)C
inactive: [1] 3% | [2] 0.5% | [3] 3.4%

COc1cccc(OCc2nnc(-c3cccs3)o2)c1
inactive: [1] 1.2% | [2] -0.7% | [3] 1.3%

Cc1oc2c(C)c3oc(=O)c4c(c3cc2c1C)CCCC4
inactive: [1] 0.8% | [2] -0.2% | [3] 1.3%

O=Cc1ccc(O)c(O)c1
inactive: [1] -2% | [2] -1.1% | [3] -1%

O=c1c(-c2ccc3c(c2)OCCO3)coc2cc(OC3OC(CO)C(O)C(O)C3O)ccc12 (configuration not stated)
inactive: [1] 0.2% | [2] 0.1% | [3] 6.4%

CC(=O)OCC(=O)C1=CCC2C3CCC4=CC(=O)C=CC4(C)C3(F)C(OC(C)=O)CC12C (configuration not stated)
inactive: [1] 0.8% | [2] -0.6% | [3] 2.4%

CC(C)CC(NC(=O)CNC(=O)C1O[C@@H]2OC(C)(C)O[C@@H]2[C@H]2OC(C)(C)O[C@@H]12)C(=O)O (some centres not stated)
inactive: [1] 2.8% | [2] -2% | [3] 2.8%

CCCc1cc(=O)[nH]c(=S)[nH]1
inactive: [1] -2.4% | [2] 1.4% | [3] 1.8%
